In ChEMBL document CHEMBL1961873, “Compounds: GSK PKIS; Assays: Nanosyn kinase panel” (2012):

How the values were obtained:
[1] = target: Fibroblast growth factor receptor 4 (Homo sapiens) (UniProt P22455); conditions: at 1 µM;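 also: reported figure is the averaged percent inhibition of FGFR4, from the GSK PKIS kinase screening panel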
[2] = target: Tyrosine-protein kinase Fgr (Homo sapiens) (UniProt P09769); conditions: at 0.1 µM
[3] = target: Tyrosine-protein kinase Fgr (Homo sapiens) (UniProt P09769); conditions: at 1 µM
[4] = target: Vascular endothelial growth factor receptor 1 (Homo sapiens) (UniProt P17948); conditions: at 0.1 µM
[5] = target: Vascular endothelial growth factor receptor 1 (Homo sapiens) (UniProt P17948); conditions: at 1 µM
[6] = target: Receptor-type tyrosine-protein kinase FLT3 (Homo sapiens) (UniProt P36888); conditions: at 0.1 µM
[7] = target: Receptor-type tyrosine-protein kinase FLT3 (Homo sapiens) (UniProt P36888); conditions: at 1 µM
[8] = test system: T1, Receptor-type tyrosine-protein kinase FLT3 (Homo sapiens), P36888 [D835Y]; conditions: at 0.1 µM
T1 sequence (whole entry): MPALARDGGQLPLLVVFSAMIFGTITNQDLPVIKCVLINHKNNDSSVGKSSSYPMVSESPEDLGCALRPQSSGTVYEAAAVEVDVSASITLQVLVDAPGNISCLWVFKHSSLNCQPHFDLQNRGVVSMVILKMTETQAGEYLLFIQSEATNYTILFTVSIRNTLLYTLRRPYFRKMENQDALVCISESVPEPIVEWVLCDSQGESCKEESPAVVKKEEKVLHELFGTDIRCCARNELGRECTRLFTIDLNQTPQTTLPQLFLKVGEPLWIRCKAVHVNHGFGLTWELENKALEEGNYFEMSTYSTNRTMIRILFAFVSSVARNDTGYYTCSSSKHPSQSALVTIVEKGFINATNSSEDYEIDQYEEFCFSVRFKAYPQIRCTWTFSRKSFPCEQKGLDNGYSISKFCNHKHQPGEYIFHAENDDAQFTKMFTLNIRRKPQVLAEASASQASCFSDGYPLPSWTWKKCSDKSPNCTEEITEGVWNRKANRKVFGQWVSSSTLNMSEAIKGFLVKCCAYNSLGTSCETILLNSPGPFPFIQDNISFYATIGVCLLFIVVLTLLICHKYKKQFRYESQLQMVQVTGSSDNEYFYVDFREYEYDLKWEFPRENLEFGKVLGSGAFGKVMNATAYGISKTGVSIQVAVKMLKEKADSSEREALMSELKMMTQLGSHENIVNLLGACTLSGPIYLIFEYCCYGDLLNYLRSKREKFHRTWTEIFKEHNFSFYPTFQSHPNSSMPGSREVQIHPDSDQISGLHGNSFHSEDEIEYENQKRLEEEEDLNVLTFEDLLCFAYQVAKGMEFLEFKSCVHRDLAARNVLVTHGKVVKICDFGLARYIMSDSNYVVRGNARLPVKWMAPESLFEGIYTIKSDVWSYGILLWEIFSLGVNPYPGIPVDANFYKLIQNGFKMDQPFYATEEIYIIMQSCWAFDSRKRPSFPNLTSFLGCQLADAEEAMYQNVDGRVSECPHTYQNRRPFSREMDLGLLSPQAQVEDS

[9] = target: Non-receptor tyrosine-protein kinase TYK2 (Homo sapiens) (UniProt P29597); conditions: at 1 µM;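 also: values are mean percent inhibition of TYK2 kinase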
Non-receptor tyrosine-protein kinase TYK2 (Homo sapiens), sequence (P29597 whole entry): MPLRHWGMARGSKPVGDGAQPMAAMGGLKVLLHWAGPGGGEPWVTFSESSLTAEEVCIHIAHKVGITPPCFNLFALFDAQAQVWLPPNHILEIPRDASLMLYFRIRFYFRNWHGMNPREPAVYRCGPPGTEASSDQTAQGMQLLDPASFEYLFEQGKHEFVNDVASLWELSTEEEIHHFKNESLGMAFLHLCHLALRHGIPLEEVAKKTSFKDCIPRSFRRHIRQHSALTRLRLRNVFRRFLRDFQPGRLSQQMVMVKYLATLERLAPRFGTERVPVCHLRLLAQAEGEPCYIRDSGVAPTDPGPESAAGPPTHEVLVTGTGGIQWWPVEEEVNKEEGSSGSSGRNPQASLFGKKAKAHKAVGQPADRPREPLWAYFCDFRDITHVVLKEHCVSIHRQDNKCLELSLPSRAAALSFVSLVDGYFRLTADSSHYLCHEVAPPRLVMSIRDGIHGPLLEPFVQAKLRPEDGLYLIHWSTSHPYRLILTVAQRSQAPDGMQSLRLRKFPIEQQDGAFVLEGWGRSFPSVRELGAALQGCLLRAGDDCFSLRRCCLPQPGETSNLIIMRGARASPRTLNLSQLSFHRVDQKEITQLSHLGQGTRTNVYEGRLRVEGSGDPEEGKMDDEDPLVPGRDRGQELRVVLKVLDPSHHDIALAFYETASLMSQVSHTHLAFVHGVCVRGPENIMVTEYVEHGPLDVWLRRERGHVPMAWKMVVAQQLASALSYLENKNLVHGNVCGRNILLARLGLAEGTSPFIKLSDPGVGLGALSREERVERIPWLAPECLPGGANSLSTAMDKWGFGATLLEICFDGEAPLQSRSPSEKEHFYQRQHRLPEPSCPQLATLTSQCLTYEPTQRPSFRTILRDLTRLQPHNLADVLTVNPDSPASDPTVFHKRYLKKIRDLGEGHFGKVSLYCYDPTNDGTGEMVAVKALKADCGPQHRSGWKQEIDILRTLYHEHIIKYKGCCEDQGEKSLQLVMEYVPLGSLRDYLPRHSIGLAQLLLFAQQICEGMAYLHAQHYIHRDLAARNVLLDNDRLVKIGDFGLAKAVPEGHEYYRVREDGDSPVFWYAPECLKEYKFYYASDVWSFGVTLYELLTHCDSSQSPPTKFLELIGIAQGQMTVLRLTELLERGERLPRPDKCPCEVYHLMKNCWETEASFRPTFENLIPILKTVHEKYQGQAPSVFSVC

[10] = target: T2, Tyrosine-protein kinase receptor TYRO3 (Homo sapiens) (UniProt Q06418); conditions: at 0.1 µM
T2 sequence (whole entry): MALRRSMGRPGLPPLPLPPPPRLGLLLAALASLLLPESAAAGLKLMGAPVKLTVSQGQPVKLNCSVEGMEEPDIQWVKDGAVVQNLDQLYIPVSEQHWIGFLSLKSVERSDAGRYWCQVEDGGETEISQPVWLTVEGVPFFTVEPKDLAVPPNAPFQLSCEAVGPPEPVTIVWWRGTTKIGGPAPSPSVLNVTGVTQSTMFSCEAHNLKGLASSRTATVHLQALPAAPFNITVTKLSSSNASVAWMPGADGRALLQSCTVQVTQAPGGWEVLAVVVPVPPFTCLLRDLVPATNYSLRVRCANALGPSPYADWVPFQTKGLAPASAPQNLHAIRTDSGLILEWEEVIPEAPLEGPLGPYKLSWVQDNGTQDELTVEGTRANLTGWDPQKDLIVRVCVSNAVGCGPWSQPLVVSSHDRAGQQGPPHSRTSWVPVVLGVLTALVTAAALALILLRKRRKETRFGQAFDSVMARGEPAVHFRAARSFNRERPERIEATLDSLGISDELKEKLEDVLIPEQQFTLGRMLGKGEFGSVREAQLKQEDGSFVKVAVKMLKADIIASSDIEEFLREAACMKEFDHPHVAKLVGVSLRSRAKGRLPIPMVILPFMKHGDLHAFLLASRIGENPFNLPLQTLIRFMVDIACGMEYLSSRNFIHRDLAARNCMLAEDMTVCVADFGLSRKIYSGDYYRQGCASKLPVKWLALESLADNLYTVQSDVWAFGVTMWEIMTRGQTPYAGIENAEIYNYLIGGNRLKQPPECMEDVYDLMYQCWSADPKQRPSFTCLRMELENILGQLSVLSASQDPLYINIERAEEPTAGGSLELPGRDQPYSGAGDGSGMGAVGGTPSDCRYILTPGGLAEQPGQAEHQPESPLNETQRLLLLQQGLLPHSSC

[11] = target: T2, Tyrosine-protein kinase receptor TYRO3 (Homo sapiens); conditions: at 1 µM
[12] = target: Tyrosine-protein kinase Yes (Homo sapiens) (UniProt P07947); conditions: at 0.1 µM
Tyrosine-protein kinase Yes (Homo sapiens), sequence (P07947 2-543 limits assumed): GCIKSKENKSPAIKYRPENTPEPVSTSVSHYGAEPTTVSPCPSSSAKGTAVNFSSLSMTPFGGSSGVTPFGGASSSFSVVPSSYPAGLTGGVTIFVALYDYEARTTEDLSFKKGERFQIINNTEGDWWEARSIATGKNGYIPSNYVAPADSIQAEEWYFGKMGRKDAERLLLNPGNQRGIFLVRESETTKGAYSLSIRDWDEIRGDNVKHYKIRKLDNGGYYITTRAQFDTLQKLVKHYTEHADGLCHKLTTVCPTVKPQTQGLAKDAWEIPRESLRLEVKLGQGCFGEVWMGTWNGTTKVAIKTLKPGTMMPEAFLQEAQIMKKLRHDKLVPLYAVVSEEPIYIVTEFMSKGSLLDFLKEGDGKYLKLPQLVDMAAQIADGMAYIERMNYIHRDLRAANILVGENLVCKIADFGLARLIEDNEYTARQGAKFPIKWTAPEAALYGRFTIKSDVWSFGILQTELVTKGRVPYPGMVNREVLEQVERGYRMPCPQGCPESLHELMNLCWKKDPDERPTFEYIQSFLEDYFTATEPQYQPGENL

[13] = target: Tyrosine-protein kinase Yes (Homo sapiens) (UniProt P07947); conditions: at 1 µM
[14] = target: T3, Tyrosine-protein kinase ZAP-70 (Homo sapiens) (UniProt P43403); conditions: at 0.1 µM
T3 sequence (whole entry): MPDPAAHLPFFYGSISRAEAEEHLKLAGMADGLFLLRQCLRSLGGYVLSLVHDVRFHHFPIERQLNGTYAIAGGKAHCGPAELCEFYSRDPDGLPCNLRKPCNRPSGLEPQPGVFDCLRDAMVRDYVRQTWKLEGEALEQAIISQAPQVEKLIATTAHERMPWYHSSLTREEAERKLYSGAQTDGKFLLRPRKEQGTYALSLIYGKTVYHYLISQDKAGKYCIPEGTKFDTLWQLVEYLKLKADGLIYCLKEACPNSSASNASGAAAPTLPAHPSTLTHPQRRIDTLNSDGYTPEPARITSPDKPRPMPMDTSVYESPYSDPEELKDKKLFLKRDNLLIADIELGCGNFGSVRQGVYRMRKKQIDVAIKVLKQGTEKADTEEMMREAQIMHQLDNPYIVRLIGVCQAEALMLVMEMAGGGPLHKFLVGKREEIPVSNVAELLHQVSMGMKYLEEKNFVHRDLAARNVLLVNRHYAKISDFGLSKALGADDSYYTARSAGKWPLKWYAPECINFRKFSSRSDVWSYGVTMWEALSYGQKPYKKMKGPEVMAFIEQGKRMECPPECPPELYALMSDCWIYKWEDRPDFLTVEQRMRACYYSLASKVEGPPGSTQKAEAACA

[15] = target: T3, Tyrosine-protein kinase ZAP-70 (Homo sapiens); conditions: at 1 µM
[16] = target: Serine/threonine-protein kinase B-raf (Homo sapiens) (UniProt P15056); conditions: at 0.1 µM
Serine/threonine-protein kinase B-raf (Homo sapiens), sequence (P15056 whole entry): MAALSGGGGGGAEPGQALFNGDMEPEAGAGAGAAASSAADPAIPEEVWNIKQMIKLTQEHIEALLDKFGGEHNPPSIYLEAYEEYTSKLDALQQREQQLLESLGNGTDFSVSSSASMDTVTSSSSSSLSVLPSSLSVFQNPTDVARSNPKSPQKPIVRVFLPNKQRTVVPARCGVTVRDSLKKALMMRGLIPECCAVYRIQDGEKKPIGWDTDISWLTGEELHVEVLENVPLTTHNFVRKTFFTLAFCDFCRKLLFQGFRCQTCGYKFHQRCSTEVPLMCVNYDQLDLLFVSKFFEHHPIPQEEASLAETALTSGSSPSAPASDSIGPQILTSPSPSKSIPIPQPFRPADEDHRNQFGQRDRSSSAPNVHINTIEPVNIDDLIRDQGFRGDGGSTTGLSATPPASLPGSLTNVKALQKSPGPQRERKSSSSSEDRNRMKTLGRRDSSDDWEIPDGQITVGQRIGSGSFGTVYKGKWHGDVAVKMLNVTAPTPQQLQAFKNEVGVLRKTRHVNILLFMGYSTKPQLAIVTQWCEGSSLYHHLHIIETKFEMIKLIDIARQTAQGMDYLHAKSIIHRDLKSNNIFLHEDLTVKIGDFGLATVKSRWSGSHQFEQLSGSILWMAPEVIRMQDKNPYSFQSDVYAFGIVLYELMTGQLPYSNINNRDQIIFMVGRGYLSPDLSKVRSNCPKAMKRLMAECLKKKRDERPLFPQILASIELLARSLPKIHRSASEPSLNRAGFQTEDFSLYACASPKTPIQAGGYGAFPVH

[17] = target: Serine/threonine-protein kinase B-raf (Homo sapiens) (UniProt P15056); conditions: at 1 µM
[18] = test system: Serine/threonine-protein kinase B-raf (Homo sapiens), P15056 [V600E]; conditions: at 0.1 µM
Serine/threonine-protein kinase B-raf (Homo sapiens), P15056 [V600E], sequence (P15056 whole entry V600E): as the sequence (P15056 whole entry) above, with V600E counted along it

[19] = test system: Serine/threonine-protein kinase B-raf (Homo sapiens), P15056 [V600E]; conditions: at 1 µM
[20] = target: RAF proto-oncogene serine/threonine-protein kinase (Homo sapiens) (UniProt P04049); conditions: at 0.1 µM;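 also: values are mean CRAF kinase inhibition from profiling of the GSK Published Kinase Inhibitor Set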
RAF proto-oncogene serine/threonine-protein kinase (Homo sapiens), sequence (P04049 whole entry): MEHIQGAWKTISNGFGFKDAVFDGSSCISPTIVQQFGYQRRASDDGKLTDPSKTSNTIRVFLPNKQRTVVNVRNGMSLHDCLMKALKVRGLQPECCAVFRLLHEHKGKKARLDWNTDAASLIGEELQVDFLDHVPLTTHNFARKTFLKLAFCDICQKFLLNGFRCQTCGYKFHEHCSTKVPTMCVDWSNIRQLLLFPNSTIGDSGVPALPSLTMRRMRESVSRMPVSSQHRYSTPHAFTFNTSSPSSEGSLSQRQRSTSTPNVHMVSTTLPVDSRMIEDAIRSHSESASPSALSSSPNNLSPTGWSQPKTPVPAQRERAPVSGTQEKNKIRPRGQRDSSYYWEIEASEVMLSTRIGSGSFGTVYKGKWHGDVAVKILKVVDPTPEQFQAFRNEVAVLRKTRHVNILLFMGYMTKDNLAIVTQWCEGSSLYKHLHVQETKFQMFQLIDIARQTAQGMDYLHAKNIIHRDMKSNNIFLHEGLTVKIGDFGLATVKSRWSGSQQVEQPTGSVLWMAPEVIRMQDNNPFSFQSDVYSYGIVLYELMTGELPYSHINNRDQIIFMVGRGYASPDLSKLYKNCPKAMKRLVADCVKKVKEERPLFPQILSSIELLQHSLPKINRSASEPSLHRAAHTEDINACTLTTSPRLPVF

Fibroblast growth factor receptor 4 (Homo sapiens), sequence (P22455 22-802 limits assumed): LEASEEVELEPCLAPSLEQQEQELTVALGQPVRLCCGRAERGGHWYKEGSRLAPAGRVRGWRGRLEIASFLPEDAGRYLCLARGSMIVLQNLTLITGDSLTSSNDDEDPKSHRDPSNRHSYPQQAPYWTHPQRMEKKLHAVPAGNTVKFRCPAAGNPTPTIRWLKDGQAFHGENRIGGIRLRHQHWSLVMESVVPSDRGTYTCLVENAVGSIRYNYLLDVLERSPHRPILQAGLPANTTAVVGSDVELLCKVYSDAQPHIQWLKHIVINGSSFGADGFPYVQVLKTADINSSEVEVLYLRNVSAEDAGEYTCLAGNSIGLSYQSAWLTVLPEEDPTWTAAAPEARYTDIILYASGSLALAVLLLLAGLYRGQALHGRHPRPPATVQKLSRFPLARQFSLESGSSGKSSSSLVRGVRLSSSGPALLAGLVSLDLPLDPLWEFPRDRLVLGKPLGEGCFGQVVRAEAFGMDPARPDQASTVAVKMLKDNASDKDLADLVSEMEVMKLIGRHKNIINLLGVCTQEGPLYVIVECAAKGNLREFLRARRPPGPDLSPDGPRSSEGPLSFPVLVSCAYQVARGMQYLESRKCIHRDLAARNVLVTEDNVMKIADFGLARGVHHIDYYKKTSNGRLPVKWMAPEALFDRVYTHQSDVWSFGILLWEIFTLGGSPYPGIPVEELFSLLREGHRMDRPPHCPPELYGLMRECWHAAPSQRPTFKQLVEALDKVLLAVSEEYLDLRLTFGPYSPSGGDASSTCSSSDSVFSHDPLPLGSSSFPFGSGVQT
Tyrosine-protein kinase Fgr (Homo sapiens), sequence (P09769 2-529 limits assumed): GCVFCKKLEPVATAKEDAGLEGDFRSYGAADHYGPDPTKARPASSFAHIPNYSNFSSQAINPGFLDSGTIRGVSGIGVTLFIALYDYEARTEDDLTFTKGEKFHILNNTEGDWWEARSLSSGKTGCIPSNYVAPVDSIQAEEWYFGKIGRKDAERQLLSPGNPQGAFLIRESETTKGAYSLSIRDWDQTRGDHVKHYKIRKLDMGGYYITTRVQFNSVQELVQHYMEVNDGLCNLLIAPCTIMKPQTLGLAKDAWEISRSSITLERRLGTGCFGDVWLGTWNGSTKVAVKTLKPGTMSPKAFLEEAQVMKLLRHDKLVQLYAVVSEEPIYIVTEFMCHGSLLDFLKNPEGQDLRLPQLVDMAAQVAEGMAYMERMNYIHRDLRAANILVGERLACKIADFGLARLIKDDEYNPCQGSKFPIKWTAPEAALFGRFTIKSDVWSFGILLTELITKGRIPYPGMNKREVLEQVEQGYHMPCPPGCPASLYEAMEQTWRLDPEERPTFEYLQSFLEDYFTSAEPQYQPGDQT

Row | SMILES | inhibition [1] | inhibition [2] | inhibition [3] | inhibition [4] | inhibition [5] | inhibition [6] | inhibition [7] | inhibition [8] | inhibition [9] | inhibition [10] | inhibition [11] | inhibition [12] | inhibition [13] | inhibition [14] | inhibition [15] | inhibition [16] | inhibition [17] | inhibition [18] | inhibition [19] | inhibition [20]
1 | O=C(Nc1n[nH]c2nc(-c3ccc(O)cc3)c(Br)cc12)C1CC1 | 3.05% | 7.15% | 21.3% | 2.34% | 17.7% | 5.54% | 25.7% | 4.14% | 17.6% | 10.4% | 41.4% | 5.61% | 27.4% | 5.14% | 4.28% | 9.27% | 12.6% | 10.1% | 13% | -1.54%
2 | COc1cc2ncn(-c3cc(OCc4ccccc4C(F)(F)F)c(C(C)=O)s3)c2cc1OC | 0.4% | 3.6% | 6.26% | 1.7% | 1.67% | 1.77% | 5.32% | 1.44% | -0.07% | 1.52% | 2.25% | 2.59% | 6.19% | -0.08% | -3.94% | 5.13% | 5.83% | 4.21% | 4.4% | -0.73%
3 | Cc1nnc(-c2ccc(C)c(-c3ccc(C(=O)NCc4ccc(Cl)cc4)cc3)c2)o1 | -3.75% | 4.76% | 1.82% | 2.48% | 2.52% | 2.13% | 0.77% | 2.22% | -3.78% | 2.85% | 3.57% | 2.58% | 5.29% |  | -3.27% | 5.55% | 4.07% | 6.27% | 3.85% | 8.41%
4 | NS(=O)(=O)c1ccc(N/N=C2\C(=O)Nc3ccc(-c4cnco4)cc32)cc1 | -2.44% | 3.25% | 12.9% | -0.89% | 7.48% | 5.93% | 38.3% | 22.6% | 9.13% | 2.48% | 12.4% | 2.12% | 12.1% |  | 2.47% | 3.07% | 5.71% | 1.57% | 4.4% | 0.67%
